PubChem BioAssay AID1619 (SRMLSC, 2009)
About 830 (0.38%) of roughly 220,000 compounds were called active.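 The calls were made as follows: active = compound inhibiting the enzyme by more than half at any dose during confirmatory dose-response retesting; inconclusive = strong single-dose inhibitors picked by rank but not retested; inactive = the rest.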 A selection follows. Entries with a potency or affinity are not part of this list.

Molecular target: Leucine aminopeptidase (Plasmodium falciparum (isolate 3D7)) (UniProt Q8IL11)
Sequence (Q8IL11 whole entry, looked up): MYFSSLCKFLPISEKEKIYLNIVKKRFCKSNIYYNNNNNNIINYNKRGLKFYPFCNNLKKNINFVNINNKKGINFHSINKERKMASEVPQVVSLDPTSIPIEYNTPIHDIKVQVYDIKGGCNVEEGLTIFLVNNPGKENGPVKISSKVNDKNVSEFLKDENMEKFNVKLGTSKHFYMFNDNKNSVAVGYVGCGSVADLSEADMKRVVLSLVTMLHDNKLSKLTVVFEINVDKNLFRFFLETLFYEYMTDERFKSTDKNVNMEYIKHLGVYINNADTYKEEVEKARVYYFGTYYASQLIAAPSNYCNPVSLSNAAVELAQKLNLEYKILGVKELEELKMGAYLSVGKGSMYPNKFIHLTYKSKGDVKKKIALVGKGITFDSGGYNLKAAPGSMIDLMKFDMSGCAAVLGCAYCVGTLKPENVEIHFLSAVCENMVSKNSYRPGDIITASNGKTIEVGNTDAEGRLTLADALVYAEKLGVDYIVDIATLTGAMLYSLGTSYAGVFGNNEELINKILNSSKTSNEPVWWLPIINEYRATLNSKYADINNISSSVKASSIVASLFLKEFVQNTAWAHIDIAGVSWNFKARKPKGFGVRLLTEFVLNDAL
Test: P. falciparum M17LAP inhibitors, primary screen, biochemical, fluorogenic H-Leu-NHMec substrate, 1536-well (AID 1619);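 also: plate controls were full reaction with DMSO carrier for no effect and no enzyme background for full effect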
Settings: recombinant M17LAP, H-Leu-NHMec fluorogenic kinetic assay; at 30 µM; stronger effect = higher value

inhibition, inactive:
COC(=O)c1ccc(NC(c2ccc(Cl)cc2)P(=O)(OC)OC)cc1 (stereo not given) 4.43%
CS(=O)(=O)N(CC(=O)Nc1ccc(S(=O)(=O)N2CCCC2)cc1)c1ccccc1 1.45%
Cn1c(SCC(=O)C(C)(C)C)nnc1-c1ccc(F)cc1 0.55%
CN(O)/C=C/C(=O)c1ccc(Br)cc1 -3.22%
C[C@@H]1C[C@H](O)c2cc(Cl)ccc2N1 5.04%
CCOC(=O)C1(CCCc2ccccc2)CCN(C(=O)CCc2cnccn2)CC1 -4.8%
COc1ccc(-c2cc(=O)oc3cc(OCC(C)=O)ccc23)cc1 10.9%
CC(Oc1ccc2c(-c3ccccc3)cc(=O)oc2c1)C(=O)O (stereo not given) 36.3%
N#C/C(=C\c1cn[nH]c1-c1ccccc1Br)C(=O)O 4.87%
CCCc1cc(=O)n2[nH]c(NCc3ccccc3Cl)nc2n1 23%
Cc1cccc(N(C(=O)c2csnn2)C(C(=O)NC(C)(C)C)c2cccs2)c1 (stereo not given) 9.85%
CCc1nc(N2CCN(C(C)=O)CC2)c(C#N)c2c1COC(C)(C)C2 -49.5%
O=C(c1cnn(-c2ccccc2)c1)c1ccccc1O -6.3%
O=C(c1cnn(C(=O)c2ccc(O)cc2)c1)c1ccccc1O -4.26%
CCCc1nnc(SCc2ccc(OC)cc2)n1N 9.43%
COc1ccc(-c2nc(-c3cccc(C(F)(F)F)c3)no2)cc1OC -5.65%
Cc1cccc(NC(=O)COc2ccc(/C=C\c3[nH]c(=O)[nH]c(=O)c3[N+](=O)[O-])cc2)c1 23.7%
CNC(=O)CSc1nc(-c2ccccc2)c(-c2ccccc2)o1 3.38%
NC(=O)CSc1nc(-c2ccccc2)c(-c2ccccc2)o1 -9.73%
CC(C)C(=O)Nc1ccc(NC(=O)c2ccccn2)cn1 7.94%
CNC(=O)c1sccc1S(=O)(=O)Cc1c(Cl)cccc1Cl 0.44%
CCOC(=O)c1c(NC(=O)C2C3C=CC(CC3)C2C(=O)O)sc(C)c1C (stereo not given) 46.5%
COC(=O)c1cc(C)sc1NC(=O)C1C2C=CC(CC2)C1C(=O)O (stereo not given) 47%
CCOC(=O)c1c(NC(=O)C2CC2)sc(C)c1CC -1.68%
CCOC(=O)c1sc(NC(=O)C2C3C=CC(C3)C2C(=O)O)nc1C (stereo not given) 3.83%
CCOCCCn1c(=O)c(NC(=O)c2ccc(OCC)cc2)c2n(c1=S)CCCCC2 10.1%
O=C(NC1CCCC1)C1C2C=CC3(CN(Cc4cccs4)C(=O)C13)O2 (stereo not given) -3.35%
O=C(NCC1CCCO1)C1C2C=CC3(CN(Cc4cccs4)C(=O)C13)O2 (stereo not given) 15.4%
Cc1ccc(S(=O)(=O)N(C)CCCC(=O)NC(C)(C)C)cc1 -1.26%
O=C1CN(S(=O)(=O)c2ccc(Cl)cc2)CC(=O)N1CCc1ccccc1 -1.31%
COc1ccc(C2=Nn3c(nnc3-c3ccccc3OC)SC2)cc1OC 26.3%
CCOc1ccc(C2=Nn3c(nnc3-c3ccccc3OC)SC2)cc1 8.39%
CC(=O)Nc1nc(CCN2C(=O)c3ccccc3C2=O)cs1 0.9%
Cc1cccc2cc(C(c3nnnn3CC3CCCO3)N3CCCc4ccccc43)c(=O)[nH]c12 (stereo not given) 10.5%
CC(C)c1ccc(O)c(NC(=O)c2cccnc2)c1 7.21%
CN1C2CCC1/C(=C\c1ccccc1)C(=O)/C2=C\c1ccccc1 5.66%
CN1C2CCC1/C(=C\c1ccccc1Cl)C(=O)/C2=C\c1ccccc1Cl 3.79%
O=c1[nH]cnc2scc(-c3cccs3)c12 -7.24%
COc1ccc(Cl)cc1S(=O)(=O)n1nnc2ccccc21 49%
COc1ccc(OC)c(S(=O)(=O)n2nnc3ccccc32)c1 56.9%
O=S(=O)(Nc1cccc(-c2ccc3nncn3n2)c1)c1ccc(Cl)s1 26.4%
CN(C)c1cccc(-c2nnc(SCCCC#N)o2)c1 -3.34%
CCOC(=O)Cc1csc(NC(=O)NC2(C(F)(F)F)Oc3ccccc3O2)n1 6.11%
CCOC(=O)Cc1csc(NC(=O)NC2(C(F)(F)F)Oc3ccc(Cl)cc3O2)n1 (stereo not given) 52.5%
C=CCn1c(COC)nnc1SCC(=O)c1ccc(F)cc1 -1.58%
CC(C)(C)c1ccc(C(=O)NN2C(=O)CSC2=S)cc1 5.92%
Cc1ccc(C(=O)NN2C(=O)CSC2=S)cc1 33.1%
COc1ccccc1CNC(=O)CN1C(=O)C(C)N(c2ccc(C)cc2)C1=O (stereo not given) -0.45%
Cc1ccc(Nc2nc3ccccc3nc2Nc2c(C)n(C)n(-c3ccccc3)c2=O)cc1 -3.59%
Cc1c(NS(=O)(=O)c2ccccc2)c(=O)n(-c2ccccc2)n1C -14.2%
Cc1c(Nc2nc3ccccc3nc2N2CCN(c3ccccc3)CC2)c(=O)n(-c2ccccc2)n1C 9.74%
Cc1c(Nc2nc3ccccc3nc2NS(=O)(=O)c2cccs2)c(=O)n(-c2ccccc2)n1C 35.4%
O=S(=O)(Nc1nc2ccccc2nc1NCCO)c1cccc(Cl)c1 45%
O=S(=O)(Nc1nc2ccccc2nc1NCC1CCCO1)c1cccc(Cl)c1 (stereo not given) 12.2%
Cc1ccc(N(Cc2cc3ccccc3[nH]c2=O)S(=O)(=O)c2ccccc2)cc1 9.01%
CCN(CC)C(=O)CSc1nnc(-c2ccc(S(=O)(=O)N3CCCC3)cc2)o1 -8.97%
CCOC(=O)C1=NNC2C(=O)N(Cc3ccccc3)C(=O)C12 (stereo not given) 5.31%
COC(=O)C1=C(C)N(c2ccc(OC)cc2)C(C)=C(C(=O)OC)C1c1ccc(OC)cc1 -14.2%
Cc1nc2ccccc2c2c1C(=O)NC2=O -0.48%
CCOC(=O)C1CCN(c2cc(=O)n(C3CCCCC3)c(=O)[nH]2)CC1 7.51%
CS(=O)(=O)N(CC(=O)Nc1ccc(S(=O)(=O)N2CCOCC2)cc1)c1ccccc1Cl 12.3%
COc1ccccc1Cn1[nH]nnc1=S 5.05%
COc1ccc([C@H]2[C@H](C(=O)OC(C)(C)C)N3N=Cc4ccccc4C3C23C(=O)c2ccccc2C3=O)cc1OC (stereo not given in full) 21.8%
COc1ccc([C@H]2[C@H](C(=O)OC(C)(C)C)N3N=Cc4ccccc4C3C23C(=O)c2ccccc2C3=O)c(OC)c1 (stereo not given in full) 34.9%
CC(C)CCn1nnnc1C(c1ccc(N(C)C)cc1)N1CCN(C(=O)c2ccco2)CC1 (stereo not given) 8.08%
COC(=O)c1cc(C)sc1NC(=O)C1CC=CCC1C(=O)O (stereo not given) 36.3%
O=C(O)C1CC=CCC1C(=O)NNc1ccccc1 (stereo not given) 1.11%
O=C(O)c1ccc(NC(=O)C2CC=CCC2C(=O)O)cc1 (stereo not given) 2.25%
CC1=C(C)CC(C(=O)NNC(=O)c2cccc(Cl)c2)C(C(=O)O)C1 (stereo not given) 27.5%
O=C(O)C1CC=CCC1C(=O)Nc1cccnc1 (stereo not given) 20.5%
O=C(NNC(=O)C1CC1c1ccccc1)Nc1cccc(Cl)c1 (stereo not given) -2.69%
COC(=O)c1cc(NC(=O)C2CC2)cc(C(=O)OC)c1 4.68%
O=C(CCSc1ccccc1)NC1CCCCCC1 2.59%
COc1ccc(C(=O)NCCCCCC(=O)N/N=C/c2ccco2)cc1OC -1.79%
C=CCn1c(-c2ccc(OC)c(OC)c2)n[nH]c1=S 13.8%
COc1ccc(S(=O)(=O)Nc2ccc3c(c2)OCO3)cc1 -4.98%
COc1ccccc1NC(=S)NCCSc1ccc(Cl)cc1 -3.97%
O=C(Nc1nccs1)c1ccc(S(=O)(=O)N2CCOCC2)cc1 7.17%
CCCC1=C(C(=O)OCC)C(c2ccncc2)n2ncnc2N1 (stereo not given) 5.84%
CC1=CC(C#N)(C#N)C(C#N)(C#N)C(c2ccccc2)N1 (stereo not given) -40.9%
O=C(O)C1CCCCC1C(=O)Nc1nccs1 (stereo not given) 15.9%
O=C(O)C1CC=CCC1C(=O)Nc1cccc([N+](=O)[O-])c1 (stereo not given) 14.2%
O=C(O)C1C2C=CC(C2)C1C(=O)Nc1cccc(F)c1 (stereo not given) 23.1%
O=C(O)C1CC=CCC1C(=O)Nc1cccc(C(=O)N2CCCCC2)c1 (stereo not given) 40.8%
O=C(O)C1CCCCC1C(=O)NCCc1cccc(Cl)c1 (stereo not given) 75%
O=C(Nc1cccc([N+](=O)[O-])c1)C1C2CC/C=C\CCC21 (stereo not given) 0.68%
O=C(O)C1CC=CCC1C(=O)NCCc1ccccc1 (stereo not given) 42%
O=C(Nc1nccs1)c1ccc(NC(=O)c2ccco2)cc1 9.18%
O=C(Nc1nc(-c2ccccc2)cs1)C1c2ccccc2Oc2ccccc21 1.51%
Cc1ccc(Cn2c(=O)cc(C(=O)O)c3ccccc32)cc1 -52.6%
CC(C)CC(=O)N1CCN(S(C)(=O)=O)CC1 9.33%
CCCc1cc(C(=O)N2CCN(S(=O)(=O)c3ccc(OC)c(OC)c3)CC2)cs1 -3.16%
COc1ccc(Cl)cc1C(=O)N(Cc1nc(-c2cccc(C)c2)no1)C(C)C -1.6%
CC(C)(C)c1ccc(C(=O)Nc2ccc(O)c3c(=O)cc(-c4cccc(Cl)c4)oc23)cc1 0.21%
Cc1nnc(-c2cnn(C)c2N)n1CCCN(C)C -1.24%
